Bioassay records from PubChem BioAssay.
PNC assembly inh: inhibitors of perinucleolar compartment assembly; activity change (PNC), negative = inhibition, % at 10 µM; 3.1% of 140,000 active; AID 2417; PC3M PTB-GFP, PNC prevalence imaging, 16 h; hits give low values;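 active = readout at or below -70, meaning at least 70% loss of cells showing the perinucleolar compartment, a nuclear body marking cancer cells; inconclusive = readout between -30 and a set limit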
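Read-out is percentage of cells bearing a perinucleolar compartment, from automated 20x imaging of fixed, Hoechst-stained PC3M PTB-GFP cells. Cells were seeded 4 h, then exposed 16 h to compound (23 nl of library stock) in duplicate plates.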
HPGD inh: inhibitors of human 15-hydroxyprostaglandin dehydrogenase (HPGD) | Potency, µM, usual class: inhibitors | AID 894 | purified HPGD, NADH fluorescence kinetic, PGE2 substrate | P15428 | 4.3% of 150,000 active
Target sequence (P15428 whole entry, looked up): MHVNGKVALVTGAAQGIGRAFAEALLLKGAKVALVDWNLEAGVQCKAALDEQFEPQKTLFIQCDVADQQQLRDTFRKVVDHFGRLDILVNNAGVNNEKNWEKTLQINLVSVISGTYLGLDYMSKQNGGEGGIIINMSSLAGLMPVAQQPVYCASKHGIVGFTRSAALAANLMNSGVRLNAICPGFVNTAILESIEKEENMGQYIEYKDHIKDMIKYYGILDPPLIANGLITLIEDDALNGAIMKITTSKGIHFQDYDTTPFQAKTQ
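NADH formation kinetics: reaction with 30 uM PGE2 and 1 mM NAD+ (final), 20 nM enzyme, Tris-HCl pH 8 with Tween 20, after 15 min compound preincubation at room temperature. Fluorescence change, last versus first of five reads.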
12-hLO inh: inhibitors of human 12-lipoxygenase (ALOX12) | P18054 | purified 12-hLO, xylenol orange hydroperoxide absorbance | Potency, µM (highest dose often 57.1 µM), usual class: inhibitors | 0.12% of 150,000 active | AID 1452; active = well fitted curve in the direction sought with a large enough effect; inconclusive = small, poorly fitted or top-dose-only effect, or another doubt; inactive = no such curve, though single readings can be large; an effect the other way counts as inactive or inconclusive; note: nearly all actives have a fitted effect of over 55% in size
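Hydroperoxide formation by human 12-lipoxygenase from 40 uM arachidonic acid was followed colorimetrically via ferric-xylenol orange complex, using the 573/405 nm absorbance ratio. Enzyme concentration was 150 nM, with 30 min reaction at room temperature.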
IMPase Li inh: membrane-permeable IMPase blocker, potentiated with lithium | CHO-M1 cells, IP1 TR-FRET (IP-One), carbachol + lithium | Potency, µM (titrated, usually from 59.4 µM), most hits filed as inhibitors | 0.35% of 210,000 active; active = well fitted curve in the direction sought with a large enough effect; inconclusive = small, poorly fitted or top-dose-only effect, or another doubt; inactive = no such curve, though single readings can be large; an effect the other way counts as inactive or inconclusive;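 note: IP1 builds up when IMPase is blocked and the TR-FRET signal falls; nearly all actives have a fitted effect of over 50% in size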
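Readout is a homogeneous TR-FRET IP1 immunoassay (Ex 320, Em 665 and 620), where raised cytosolic IP1 lowers signal. Cells were CHO-M1 treated 30 min at 37C with test compounds plus a little lithium; AC50 values came from Hill-equation fitting.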
IMPase cell inh: cell-permeable inhibitors of inositol monophosphatase (IMPase) | CHO-M1 cells, IP1 accumulation, HTRF TR-FRET ratio | inhibition (IP1 accumulation), % at 46.1 µM | 120,000 tested, under 10 active | AID 901; active = well fitted curve in the direction sought with a large enough effect in the signal ratio, not every such curve was filed as active; inconclusive = small, poorly fitted or top-dose-only effect, or a change in a side signal; inactive = no such curve, though single readings can be large or run the other way; the % refers to the signal ratio;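 note: cells stimulated with carbachol in lithium chloride buffer; higher means more IMPase inhibition seen as more IP1 and lower FRET ratio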
Target sequence (P97697 whole entry, looked up): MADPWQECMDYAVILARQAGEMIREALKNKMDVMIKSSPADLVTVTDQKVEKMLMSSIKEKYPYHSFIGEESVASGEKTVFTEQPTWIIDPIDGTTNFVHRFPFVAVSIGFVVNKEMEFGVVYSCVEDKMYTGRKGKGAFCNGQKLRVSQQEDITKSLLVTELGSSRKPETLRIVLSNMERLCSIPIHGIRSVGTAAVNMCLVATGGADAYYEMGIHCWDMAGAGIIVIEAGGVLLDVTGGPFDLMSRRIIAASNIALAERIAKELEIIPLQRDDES
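Cellular IMPase inhibition is scored as a rise in cytosolic IP1, detected by competitive TR-FRET between d2-labelled IP1 and a europium anti-IP1 antibody. M1-expressing CHO cells were stimulated with carbachol for 30 min at 37C, with lithium (50 mM LiCl) present in the buffer.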
ALDH1A1 inh: inhibitors of human aldehyde dehydrogenase 1A1; Purified ALDH1A1, NADH fluorescence, propionaldehyde substrate; 7.3% of 220,000 active; P00352; Potency, µM (titrated, usually from 75.3 µM), most hits filed as inhibitors
Numbers stand for hits; n = inactive; u = inconclusive; x = no result shown; [ ] = another dose, or the depositor's remark. Compounds with a hit are over-represented: about 11% of the library has one in this group of screens. Unless noted, calls come from the whole dose curve; as a rule, active = well fitted inhibition curve with a large enough effect (not every such curve was filed as active); inconclusive = small, poorly fitted or top-dose-only effect, or another doubt; inactive = no such curve, though single readings can be large or run the other way.

SMILES	PNC assembly inh	HPGD inh	12-hLO inh	IMPase Li inh	IMPase cell inh	ALDH1A1 inh
COCCCNC(=O)/C=C/c1cccc(Cl)c1	n	28µM	n	n	n	n
O=C(NNC1=NCCC1)c1cccc(S(=O)(=O)N2CCCC2)c1	-107	n	n	n	x	n
CN(C)S(=O)(=O)c1ccc(Cl)c(NC(=O)c2ccncc2)c1	n	n	n	n	x	11.2µM
COc1cc(C=NCC2OCCc3ccccc32)cc(OC)c1 (stereo not given)	n	n	n	n	x	22µM
Cc1nc2ccccc2n1CC(=O)NCc1ccccc1	-103	n	n	n	n	n
CCCCc1nc2c(c3c1C[C@H](C)OC3)CN(C(=O)Cc1cccs1)CC2	x	n	n[11.4 µM]	n	x	n[13.5 µM]
COc1ccc(CNc2nc(-c3ccc(N(C)C)cc3)nc3ccccc23)c(OC)c1	x	x	x	n	x	u
CCOc1cccc(C2C(C(=O)c3ccc(C)o3)=C(O)C(=O)N2Cc2ccncc2)c1 (stereo not given)	n	n	n	10µM	u	u
CN(c1cccc(Cl)c1)S(=O)(=O)c1cccc(C(=O)Nc2ccc3c(c2)CCC3)c1	u	n	n	n	x	11µM
COc1cc2c(cc1OC)C1C(=O)c3c(O)cc4c(c3OC1CO2)C=CC(C)(C)O4 (stereo not given)	x	n	n	n	x	u
CCC1CSC(Nc2ccc(C(=O)/C=C/c3ccc(OC)c(OC)c3)cc2)=N1 (stereo not given)	n	18µM	n	n	x	u
CC(=O)OC[C@@H]1O[C@@H](O/N=C2/C[C@@H](O)[C@@H](O)[C@@H]3[C@@H]4C(=O)N(Cc5ccccc5)C(=O)[C@H]4CC[C@@H]23)[C@H](OC(C)=O)[C@H](OC(C)=O)[C@@H]1OC(C)=O	x	x	x	x	x	n[13.5 µM]
CC(=O)[C@]1(O)CC[C@@H]2[C@H]3C[C@@H](C)C4=CC(=O)CC[C@@]4(C)[C@H]3[C@@H](O)C[C@]21C	x	x	n[11.4 µM]	x	x	x
O=C(O)c1[nH]c2c([N+](=O)[O-])cc([N+](=O)[O-])cc2c1C(=O)O	x	n	n[11.4 µM]	n	x	n[13.5 µM]
Cc1nc(N2CCOCC2)c2nc(-c3ccccc3)n(CCCN(C)C)c2n1	x	u	n	n	x	u
CCn1c(N)c(C(=O)NCCOC)sc1=S	n	u	n	n	n	25.1µM
Cc1c(-n2cc(C(=O)c3cc(F)ccc3O)cc(C#N)c2=O)c(=O)n(-c2ccccc2)n1C	x	x	x	n	x	n
CCCOc1ccc(C2c3c(oc4ccccc4c3=O)C(=O)N2CCCN2CCOCC2)cc1 (stereo not given)	n	n	n	n	n	8.9µM
Nc1cccnc1Sc1ccc([N+](=O)[O-])cn1	n	10µM	n	n	x	u
O=C(N/N=C/c1ccc([N+](=O)[O-])o1)c1ccncc1	x	x	x	x	x	n
Cc1ccc(NC(=O)Cn2nc(C)c([N+](=O)[O-])c2C)cc1C	x	x	x	n	x	20µM
O=C(Cn1c(O)c(/C=C2\C=Nc3ccccc32)sc1=O)N1CCOCC1	x	x	x	n	x	n
Cc1ccnc(NC(c2cc(C)ccc2O)c2ccc3cccnc3c2O)c1 (stereo not given)	x	x	x	x	n	x
CCCCS(=O)CC(COc1ccc(Cl)cc1)OC(=O)c1ccccc1 (stereo not given)	-119	x	u	x	n	n
CCOc1ccc(C(=O)CCNC(Cc2cnc[nH]2)C(=O)O)cc1 (stereo not given)	n	n	n	n	n	1.58µM
SMILES	PNC assembly inh	HPGD inh	12-hLO inh	IMPase Li inh	IMPase cell inh	ALDH1A1 inh
CC(=O)Oc1cccc(N2C(=O)c3ccccc3C2=O)c1	-85	n	n	n	x	n
COCCN(C(=O)COc1ccccc1)c1nnc(-c2cccnc2)s1	n	n	n	n	n	n
CC12CCC(C(=O)NCc3ccc4c(c3)OCO4)(OC1=O)C2(C)C (stereo not given)	n	32µM	n	n	n	u
O=C(Nc1ccc(S(=O)(=O)N2CCCC2)cc1)C1COc2ccccc2O1 (stereo not given)	-90	n	n	n	n	n
COCCN1C(=O)CC(NNC(=O)c2ccc(S(=O)(=O)N3CCCC3)cc2)C1=O (stereo not given)	x	x	x	n	x	n
CCNc1ncc2nc(C)c(=O)n(Cc3ccc(F)cc3)c2n1	x	x	x	n	x	u
COCCn1c(=O)c(-c2ccc(F)cc2)nc2cnc(Oc3ccccc3)nc21	x	x	x	n	x	u
O=[N+]([O-])c1cccc(/C=N\N=C2c3ccccc3-c3ccccc32)c1O	u	28.2µM	n	n	n	n
CCc1cc(C(=O)Cc2cnn(-c3ccccc3)c2)c(O)cc1O	n	u	u	u	n	u
COc1cccc(-n2nnc3c(=O)n(Cc4cccc(C)c4)cnc32)c1	u	u	n	n	n	u
O=S(=O)(c1ccccc1)N(CC(F)(F)F)c1ccc(C(O)(C(F)(F)F)C(F)(F)F)cc1	x	n	n[0.00818 µM]	n	x	n
CC1(C)CC(=O)C(C=NCCN2CCN(C3CC(=O)N(c4cccc(Br)c4)C3=O)CC2)=C(O)C1 (stereo not given)	x	x	x	n	x	25µM
O=C(NCc1ccc2c(c1)OCO2)c1cccc(Cl)c1	n	3.5µM	n	n	n	n
C=CS(=O)(=O)c1ccc(Oc2ccc(S(=O)(=O)C=C)cc2)cc1	-134	n	n	n	x	0.032µM
COc1ccc(-n2nnnc2SCC(=O)NCCc2ccccc2)cc1OC	x	x	x	n	x	n
COc1ccc(NC2=C(c3ccc(C(F)(F)F)cc3)C(=O)c3ccccc32)cc1	x	x	x	x	n	x
FC(F)(F)c1nc(-c2cccnc2)ncc1-c1nnnn1-c1ccccc1	n	n	n	n	n	n
O=C(CSc1nnnn1C1CCCC1)Nc1cccc(NC(=O)c2ccco2)c1	n	n	n	n	n	u
COc1cccc2c(SCC(=O)N/N=C/c3ccc(O)cc3O)cc(C)nc12	x	x	x	n	x	28µM
CC/C(=N\NC(=O)c1ccc(CN(C)S(=O)(=O)c2ccc(C)cc2)cc1)c1ccc(OC(F)F)cc1	n	n	n	n	x	12.6µM
CN(C)/C=C1\NC(=S)N(c2ccc(Cl)cc2)C1=O	x	x	x	n	x	20µM
CC1=Nn2c(nc3sc4c(c3c2=O)CCCC4)SC1	n	u	n	n	x	n
COc1c(CC(=O)c2cc3c(cc2O)OC(C)(C)C(O)C3)ccc2c1C=CC(C)(C)O2 (stereo not given)	x	n	n	n	x	u
CC(C)(C)c1ccc(-c2nnc(N)o2)cc1	x	x	x	x	x	n
CC(=O)OCC1OC(C#Cc2ccccc2)C=CC1O (stereo not given)	x	x	x	x	x	n[13.5 µM]
CCOCCCNC(=O)C(c1ccc(C)cc1)N(Cc1ccc2c(c1)OCO2)C(=O)CNC(C)=O (stereo not given)	-100.0	n	n	n	n	n
Cn1c(=O)c2c(nc(CN3CCN(c4ccccc4)CC3)n2CCN2CCOCC2)n(C)c1=O	n	n	n	n	n	u
COC(=O)COc1cccc(NS(=O)(=O)c2ccc(NC(C)=O)cc2)c1	-88	n	n	n	n	n
N#Cc1sc2nc(-c3cccs3)cc(-c3ccccc3)c2c1N	n	u	n	10µM	n	u
